Values joined by “and” are separate entries in the source; they are usually repeats but may differ in a detail not shown here. Equal values may be shown once. Out of some 5,500 compounds screened, about 2,000 (36%) were called active. Not shown: some 18% with an inconclusive outcome. No stated cut-off is given here; in the data, active means normalized growth mostly below about 0.91 (no sharp cut-off); inconclusive means no clear call, values can overlap the other calls; inactive means mostly above about 0.92. Some of the results follow.
Assay: chemical genetic growth profiling, strain panel (AID 1159580);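 further: tested at 20 µM; growth read once vehicle control cultures reached saturation at 30 °C; 1 = growth at the plate median or of vehicle wells; lower values mean less growth of the strain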
Conditions: growth OD

Measured: normalized growth

CC(=O)OC/C=C(C)/C=C/C=C(C)/C=C/C1=C(C)CCCC1(C)C
inactive: S. cerevisiae deletion strains, locus YAL013W, strain DEP1, active compounds read low 1.02 | S. cerevisiae deletion strains, locus YBR021W, strain FUR4, active compounds read low 1.03 | S. cerevisiae deletion strains, locus YBR229C, strain ROT2, active compounds read low 1.02 | S. cerevisiae deletion strains, locus YCL029C, strain bik1, active compounds read low 1 | S. cerevisiae deletion strains, locus YDL035C, strain GPR1, active compounds read low 1.01 | S. cerevisiae deletion strains, locus YDL074C, strain BRE1, active compounds read low 1.03 | S. cerevisiae deletion strains, locus YDL101C, strain DUN1, active compounds read low 1.03 | S. cerevisiae deletion strains, locus YDL134C, strain PPH21, active compounds read low 1 | S. cerevisiae deletion strains, locus YDL185W, strain tfp1, active compounds read low 0.992 | S. cerevisiae deletion strains, locus YDL192W, strain arf1, active compounds read low 0.994 | S. cerevisiae deletion strains, locus YDR101C, strain arx1, active compounds read low 0.988 | S. cerevisiae deletion strains, locus YDR150W, strain NUM1, active compounds read low 1.01 | S. cerevisiae deletion strains, locus YDR162C, strain NBP2, active compounds read low 1.01 | S. cerevisiae deletion strains, locus YDR318W, strain mcm21, active compounds read low 1 | S. cerevisiae deletion strains, locus YDR388W, active compounds read low 0.994 | S. cerevisiae deletion strains, locus YDR502C, strain sam2, active compounds read low 0.996 | S. cerevisiae deletion strains, locus YEL061C, strain CIN8, active compounds read low 1.02 | S. cerevisiae deletion strains, locus YER110C, active compounds read low 0.992 | S. cerevisiae deletion strains, locus YER155C, strain BEM2, active compounds read low 1.02 | S. cerevisiae deletion strains, locus YER167W, strain BCK2, active compounds read low 1.02 | S. cerevisiae deletion strains, locus YGL078C, strain dbp3, active compounds read low 0.982 | S. cerevisiae deletion strains, locus YGL086W, strain mad1, active compounds read low 1 | S. cerevisiae deletion strains, locus YGL248W, strain PDE1, active compounds read low 1.03 | S. cerevisiae deletion strains, locus YGR078C, strain PAC10, active compounds read low 1.04 | S. cerevisiae deletion strains, locus YGR135W, strain pre9, active compounds read low 0.984 | S. cerevisiae deletion strains, locus YGR252W, strain gcn5, active compounds read low 0.982 | S. cerevisiae deletion strains, locus YHR030C, strain SLT2, active compounds read low 1.02 and 1.06 | S. cerevisiae deletion strains, locus YHR079C, strain IRE1 (second series), active compounds read low 1 | S. cerevisiae deletion strains, locus YHR079C, strain IRE1, active compounds read low 1.06 | S. cerevisiae deletion strains, locus YHR094C, strain hxt1, active compounds read low 0.991 | S. cerevisiae deletion strains, locus YHR129C, strain ARP1, active compounds read low 1.02 | S. cerevisiae deletion strains, locus YHR200W, strain rpn10, active compounds read low 0.999 | S. cerevisiae deletion strains, locus YIL066C, strain RNR3, active compounds read low 1.02 | S. cerevisiae deletion strains, locus YIL073C, strain SPO22, active compounds read low 1.02 | S. cerevisiae deletion strains, locus YIL125W, strain kgd1, active compounds read low 0.992 | S. cerevisiae deletion strains, locus YIR030C, strain dcg1, active compounds read low 0.994 | S. cerevisiae deletion strains, locus YJL095W, strain BCK1, active compounds read low 1.05 and 1.04 | S. cerevisiae deletion strains, locus YJL134W, strain LCB3, active compounds read low 1.02 | S. cerevisiae deletion strains, locus YJL168C, strain set2, active compounds read low 0.999 | S. cerevisiae deletion strains, locus YJL187C, strain SWE1 (second series), active compounds read low 1.02 | S. cerevisiae deletion strains, locus YJR043C, strain POL32, active compounds read low 1.02 | S. cerevisiae deletion strains, locus YJR066W, strain TOR1, active compounds read low 0.959 | S. cerevisiae deletion strains, locus YJR075W, strain HOC1, active compounds read low 1.03 | S. cerevisiae deletion strains, locus YKL009W, strain mrt4, active compounds read low 1.01 | S. cerevisiae deletion strains, locus YKL068W, active compounds read low 1 | S. cerevisiae deletion strains, locus YKL085W, strain MDH1 (second series), active compounds read low 0.993 | S. cerevisiae deletion strains, locus YKL085W, strain MDH1, active compounds read low 0.993 | S. cerevisiae deletion strains, locus YKL190W, strain CNB1, active compounds read low 1.01 | S. cerevisiae deletion strains, locus YKR001C, strain vps1, active compounds read low 0.999 | S. cerevisiae deletion strains, locus YLR039C, strain RIC1, active compounds read low 1.05 | S. cerevisiae deletion strains, locus YLR058C, strain SHM2, active compounds read low 1.01 | S. cerevisiae deletion strains, locus YLR102C, strain apc9, active compounds read low 1 | S. cerevisiae deletion strains, locus YLR113W, strain HOG1, active compounds read low 0.981 | S. cerevisiae deletion strains, locus YLR262C, strain YPT6, active compounds read low 1.03 | S. cerevisiae deletion strains, locus YLR268W, strain sec22, active compounds read low 1.01 | S. cerevisiae deletion strains, locus YLR330W, strain CHS5, active compounds read low 1.02 | S. cerevisiae deletion strains, locus YLR342W, strain FKS1 (second series), active compounds read low 0.986 | S. cerevisiae deletion strains, locus YLR371W, strain rom2, active compounds read low 1 | S. cerevisiae deletion strains, locus YLR418C, strain cdc73, active compounds read low 0.986 | S. cerevisiae deletion strains, locus YML016C, strain PPZ1, active compounds read low 1.01 | S. cerevisiae deletion strains, locus YML032C, strain rad52, active compounds read low 0.998 | S. cerevisiae deletion strains, locus YML124C, strain tub3, active compounds read low 0.999 | S. cerevisiae deletion strains, locus YMR078C, strain ctf18, active compounds read low 1.01 | S. cerevisiae deletion strains, locus YMR223W, strain ubp8, active compounds read low 1.01 | S. cerevisiae deletion strains, locus YMR307W, strain GAS1, active compounds read low 0.898 | S. cerevisiae deletion strains, locus YNL067W, strain RPL9B, active compounds read low 1.03 | S. cerevisiae deletion strains, locus YNL183C, strain NPR1, active compounds read low 0.953 | S. cerevisiae deletion strains, locus YNL233W, strain BNI4, active compounds read low 1.05 | S. cerevisiae deletion strains, locus YNL250W, strain rad50, active compounds read low 0.989 | S. cerevisiae deletion strains, locus YNL271C, strain bni1, active compounds read low 0.988 | S. cerevisiae deletion strains, locus YNL298W, strain CLA4, active compounds read low 0.981 | S. cerevisiae deletion strains, locus YNL307C, strain MCK1, active compounds read low 1 | S. cerevisiae deletion strains, locus YNL322C, strain KRE1, active compounds read low 1.02 | S. cerevisiae deletion strains, locus YNR052C, strain pop2, active compounds read low 0.996 | S. cerevisiae deletion strains, locus YOL006C, strain TOP1, active compounds read low 1.06 | S. cerevisiae deletion strains, locus YOL012C, strain htz1 1.19 | S. cerevisiae deletion strains, locus YOL147C, strain pex11, active compounds read low 0.997 | S. cerevisiae deletion strains, locus YOR061W, strain CKA2, active compounds read low 1.01 | S. cerevisiae deletion strains, locus YOR069W, strain VPS5, active compounds read low 1.02 | S. cerevisiae deletion strains, locus YOR136W, strain idh2, active compounds read low 1 | S. cerevisiae deletion strains, locus YOR144C, strain elg1, active compounds read low 0.998 | S. cerevisiae deletion strains, locus YOR184W, strain ser1, active compounds read low 0.998 | S. cerevisiae deletion strains, locus YOR231W, strain MKK1, active compounds read low 1.04 | S. cerevisiae deletion strains, locus YOR316C, strain cot1, active compounds read low 0.999 | S. cerevisiae deletion strains, locus YPL241C, strain CIN2, active compounds read low 1.01 | S. cerevisiae deletion strains, locus YPL256C, strain CLN2, active compounds read low 1.08 | S. cerevisiae deletion strains, locus YPR119W, strain clb2, active compounds read low 1 | S. cerevisiae deletion strains, locus YPR141C, strain kar3, active compounds read low 0.992 | S. cerevisiae deletion strains, locus YPR163C, strain tif3, active compounds read low 0.994 | S. cerevisiae deletion strains, locus YPR167C, strain met16, active compounds read low 1 | S. cerevisiae deletion strains, strain wtn01, active compounds read low 0.995 | S. cerevisiae strains, strain wild type, active compounds read low 1.02

Source: PubChem BioAssay AID1159580 (chemical genetic matrix, 2015)
